Results as given in PubChem BioAssay.
Calls of active or inactive are those of the source.

Legend:
[1] = molecular target: Albumin (Bos taurus) (UniProt P02769); assay: bovine serum albumin binders on microarray, profiling panel, artefact control for SMM control protein annotation, biochemical, small-molecule microarray, Alexa647 label, 635/667 nm fluorescence (AID 1118); conditions: BSA-A647 binding, fluorescence 635 nm, higher = more signal;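 also: score merges 667 nm emission intensity and signal-to-noise per printed compound spot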
Chain of Albumin (Bos taurus) (P02769 whole entry, looked up): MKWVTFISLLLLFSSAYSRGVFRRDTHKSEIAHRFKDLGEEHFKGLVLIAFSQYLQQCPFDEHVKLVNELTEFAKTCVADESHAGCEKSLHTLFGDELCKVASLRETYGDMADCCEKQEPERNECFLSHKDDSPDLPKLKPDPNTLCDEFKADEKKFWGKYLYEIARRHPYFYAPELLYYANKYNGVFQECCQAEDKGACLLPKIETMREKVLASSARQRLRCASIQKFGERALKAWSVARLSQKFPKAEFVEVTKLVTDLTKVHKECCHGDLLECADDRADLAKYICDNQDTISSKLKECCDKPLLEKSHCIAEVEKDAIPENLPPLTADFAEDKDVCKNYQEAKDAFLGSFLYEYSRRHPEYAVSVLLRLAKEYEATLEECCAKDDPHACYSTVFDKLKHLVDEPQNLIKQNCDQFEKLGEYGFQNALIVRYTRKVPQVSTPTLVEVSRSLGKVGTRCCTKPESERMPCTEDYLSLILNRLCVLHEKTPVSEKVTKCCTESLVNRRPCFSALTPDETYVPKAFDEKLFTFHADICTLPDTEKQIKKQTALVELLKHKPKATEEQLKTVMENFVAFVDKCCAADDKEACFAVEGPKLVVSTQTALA

[2] = small-molecule microarray binders of probe aXIP, primary screen, biochemical, NeuroSMM set, 635/667 nm fluorescence (AID 1119); conditions: higher = more signal, called active from +8 up or from −8 down;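 also: probe is the protein aXip251-270 applied at 1 µg/mL to compound-printed slides; binding of probe to printed compounds measured as 667 nm fluorescence plus signal to noise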
[3] = small-molecule binders of probe aNOTCH3, primary screen, biochemical, small-molecule microarray, 635/667 nm fluorescence (AID 1120); conditions: higher = more signal;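 also: probe is a biotin-tagged antibody raised against NOTCH3 rather than NOTCH3 protein; score merges spot fluorescence near 667 nm with spot signal to noise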
[4] = small-molecule binders of probe aNOTCH2, primary screen, biochemical, small-molecule microarray, 635/667 nm fluorescence (AID 1121); conditions: higher = more signal;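 also: score merges feature fluorescence read at 667 nm with its signal to noise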
[5] = molecular target: Carbonic anhydrase 2 (Homo sapiens) (UniProt P00918); assay: CAII small-molecule binders, profiling panel, biochemical, small-molecule microarray, Alexa647-labelled CAII (AID 1122); conditions: CAII-A647 binding fluorescence, higher = more signal
[6] = COS7 lysate on small-molecule microarray, probe aHis, 635 nm (AID 1123); conditions: COS7 cell lysate, fluorescence, higher = more signal;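 also: z-score combines 667nm fluorescence intensity with signal-to-noise per printed compound spot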
[7] = compound binding in COS7 lysate, probe aLAP1, primary screen, cell lysate, small-molecule microarray (AID 1124); conditions: probe aLAP1, fluorescence, higher = more signal;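 also: lysate comes from COS7 cells expressing LAP1 and is applied at 0.3 µg/mL; score merges spot fluorescence near 667 nm with signal-to-noise over triplicate slides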
[8] = system: Sam68 (KHDRBS1); assay: Sam68 small-molecule binders, primary screen, biochemical, small-molecule microarray, 635 nm fluorescence (AID 1125); conditions: small-molecule microarray binding, higher = more signal;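 also: score merges 667 nm channel intensity with signal to noise over triplicate slides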
[9] = system: Chordin-like protein 2 (CHRDL2); assay: CHRDL2 small-molecule binders, primary screen, biochemical, small-molecule microarray, 635 nm fluorescence (AID 1126); conditions: small-molecule microarray binding, fluorescence 635 nm; higher = more signal;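 also: printed compound slides probed with Chrdl2 protein at 4 µg/mL for 1 h at 4 C; score merges 667 nm emission intensity with signal to noise over three replicate slides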
[10] = molecular target: Concanavalin-A (Canavalia ensiformis) (UniProt P02866); assay: ConA small-molecule binders, primary screen, artefact control for SMM control protein annotation, biochemical, small-molecule microarray, Alexa647 label, 635 nm (AID 1127); conditions: ConA-A647 binding fluorescence, higher = more signal;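 also: z combines 667 nm emission intensity with signal-to-noise across three replicate slides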
Chain of Concanavalin-A (Canavalia ensiformis) (P02866 whole entry, looked up): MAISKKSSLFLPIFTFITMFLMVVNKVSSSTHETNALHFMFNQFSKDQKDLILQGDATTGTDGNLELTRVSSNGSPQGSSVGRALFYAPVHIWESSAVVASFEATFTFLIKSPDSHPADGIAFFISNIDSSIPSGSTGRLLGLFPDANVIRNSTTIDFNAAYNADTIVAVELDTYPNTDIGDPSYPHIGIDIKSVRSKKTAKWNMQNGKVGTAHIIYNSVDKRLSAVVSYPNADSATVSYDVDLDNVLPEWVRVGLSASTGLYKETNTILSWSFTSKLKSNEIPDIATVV

[11] = anti-His antibody binders, primary screen, artefact control for SMM control protein annotation, biochemical, small-molecule microarray, 635 nm fluorescence (AID 1128); conditions: anti-His Alexa647 antibody binding, higher = more signal;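 also: score merges feature fluorescence with signal-to-noise for each printed compound spot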
[12] = system: Human papillomavirus type 1a E7 protein (residues 1-88); assay: HPV1a E7 small-molecule binders, primary screen, biochemical, small-molecule microarray, residues 1-88, 635 nm (AID 1129); conditions: small-molecule microarray binding, fluorescence 635 nm; higher = more signal
[13] = molecular target: Focal adhesion kinase 1 (Homo sapiens) (UniProt Q05397); assay: small-molecule microarray binders of FAK, primary screen, biochemical, 635/667 nm fluorescence, BSA, DTT (AID 1130); conditions: PTK2 binding, 635 nm fluorescence, higher = more signal;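 also: composite of spot emission at 667 nm and signal to noise over triplicate slides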
Chain of Focal adhesion kinase 1 (Homo sapiens) (Q05397 whole entry, looked up): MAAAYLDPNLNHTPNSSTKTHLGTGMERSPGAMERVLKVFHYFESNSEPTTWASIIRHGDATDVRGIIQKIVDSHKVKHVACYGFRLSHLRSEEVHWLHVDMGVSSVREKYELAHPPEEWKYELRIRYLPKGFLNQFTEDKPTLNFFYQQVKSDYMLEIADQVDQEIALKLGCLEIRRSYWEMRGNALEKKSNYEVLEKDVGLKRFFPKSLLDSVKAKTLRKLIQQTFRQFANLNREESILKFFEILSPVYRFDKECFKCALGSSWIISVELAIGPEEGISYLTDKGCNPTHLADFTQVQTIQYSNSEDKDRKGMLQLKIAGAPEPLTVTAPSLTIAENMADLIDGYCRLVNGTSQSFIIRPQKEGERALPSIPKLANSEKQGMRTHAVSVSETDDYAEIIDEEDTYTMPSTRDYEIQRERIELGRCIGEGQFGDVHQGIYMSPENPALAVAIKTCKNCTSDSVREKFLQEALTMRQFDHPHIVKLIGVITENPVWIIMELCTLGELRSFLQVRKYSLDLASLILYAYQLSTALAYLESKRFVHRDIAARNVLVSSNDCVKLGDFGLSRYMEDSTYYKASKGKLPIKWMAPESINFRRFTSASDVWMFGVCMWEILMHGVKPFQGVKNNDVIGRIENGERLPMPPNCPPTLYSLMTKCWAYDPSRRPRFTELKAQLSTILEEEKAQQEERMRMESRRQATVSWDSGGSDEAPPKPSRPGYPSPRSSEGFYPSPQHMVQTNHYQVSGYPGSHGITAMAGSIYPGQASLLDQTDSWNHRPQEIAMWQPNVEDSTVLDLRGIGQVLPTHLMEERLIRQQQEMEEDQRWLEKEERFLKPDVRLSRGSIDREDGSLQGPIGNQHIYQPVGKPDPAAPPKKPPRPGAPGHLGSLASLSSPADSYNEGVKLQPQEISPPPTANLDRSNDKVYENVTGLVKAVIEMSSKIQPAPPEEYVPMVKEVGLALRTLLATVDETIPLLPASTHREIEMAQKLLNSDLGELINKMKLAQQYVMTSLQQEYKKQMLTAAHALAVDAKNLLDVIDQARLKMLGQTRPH

[14] = system: Fibrinogen (Alexa647-labelled); assay: fibrinogen binders on compound microarrays, profiling panel, artefact control for SMM control-protein annotation, biochemical, small-molecule microarray, 635/667 nm fluorescence (AID 1131); conditions: fibrinogen-A647 binding fluorescence, higher = more signal;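 also: z-score merges 667 nm fluorescence with per-spot signal-to-noise over triplicate slides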
[15] = molecular target: Follistatin (Homo sapiens) (UniProt P19883); assay: follistatin binders on small-molecule microarrays, primary screen, biochemical, small-molecule microarray, 635/667 nm fluorescence (AID 1132); conditions: FST binding, 635 nm fluorescence, higher = more signal
Chain of Follistatin (Homo sapiens) (P19883 whole entry, looked up): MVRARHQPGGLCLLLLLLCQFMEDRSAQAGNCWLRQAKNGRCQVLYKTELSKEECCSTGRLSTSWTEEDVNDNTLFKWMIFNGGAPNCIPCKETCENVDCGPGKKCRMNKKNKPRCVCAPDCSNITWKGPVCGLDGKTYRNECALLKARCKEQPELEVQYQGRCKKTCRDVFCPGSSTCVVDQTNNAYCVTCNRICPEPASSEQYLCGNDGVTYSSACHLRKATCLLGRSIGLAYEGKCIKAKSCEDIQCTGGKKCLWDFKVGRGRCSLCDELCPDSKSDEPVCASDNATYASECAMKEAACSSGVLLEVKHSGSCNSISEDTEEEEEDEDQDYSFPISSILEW

[16] = molecular target: Fibroblast growth factor 2 (Homo sapiens) (UniProt P09038); assay: FGF2 binders on small-molecule microarrays, primary screen, biochemical, small-molecule microarray, 635/667 nm fluorescence (AID 1133); conditions: small-molecule microarray binding, FGF2, fluorescence 635/667; higher = more signal
Chain of Fibroblast growth factor 2 (Homo sapiens) (P09038 whole entry, looked up): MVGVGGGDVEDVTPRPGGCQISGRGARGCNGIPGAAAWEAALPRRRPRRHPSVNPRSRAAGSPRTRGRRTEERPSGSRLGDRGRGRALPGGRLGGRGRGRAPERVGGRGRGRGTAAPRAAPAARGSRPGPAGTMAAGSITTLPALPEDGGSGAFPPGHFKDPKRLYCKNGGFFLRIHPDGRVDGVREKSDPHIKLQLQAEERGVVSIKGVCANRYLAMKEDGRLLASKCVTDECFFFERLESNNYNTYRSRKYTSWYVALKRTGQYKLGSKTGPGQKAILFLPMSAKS

[17] = mitochondrial membrane potential change in A549 cells, profiling panel, cell-based, JC-1 fluorescence, basal, 24 h, 100 nL (AID 1138); conditions: higher = more signal;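 also: A549 lung adenocarcinoma cells under basal conditions with no added stimulus; test concentration not given here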
[18] = system: Lefty1; assay: Lefty1 binders on small-molecule microarrays, primary screen, biochemical, small-molecule microarray, 635/667 nm fluorescence (AID 1139); conditions: small-molecule microarray binding, fluorescence 635/667; higher = more signal
[19] = system: wheat germ agglutinin (Triticum aestivum), Alexa647-labelled; assay: wheat germ agglutinin binders on compound microarrays, profiling panel, artefact control for SMM control-protein annotation, biochemical, small-molecule microarray, 635/667 nm fluorescence (AID 1140); conditions: WGA-A647 binding, 635 nm fluorescence, higher = more signal;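 also: score merges 667 nm feature emission with signal to noise over triplicate slides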
[20] = molecular target: Luciferin 4-monooxygenase (Photinus pyralis) (UniProt P08659); assay: firefly luciferase enzyme inhibitors, primary screen, biochemical, luminescence, purified enzyme, 2006 set (AID 1141); conditions: SteadyGlo luminescence, 30 min, higher = more signal, called active from +8 up or from −8 down;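 also: cell-free assay with purified firefly luciferase at 100 ng per well in PBS; test concentration not given here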
Chain of Luciferin 4-monooxygenase (Photinus pyralis) (P08659 whole entry, looked up): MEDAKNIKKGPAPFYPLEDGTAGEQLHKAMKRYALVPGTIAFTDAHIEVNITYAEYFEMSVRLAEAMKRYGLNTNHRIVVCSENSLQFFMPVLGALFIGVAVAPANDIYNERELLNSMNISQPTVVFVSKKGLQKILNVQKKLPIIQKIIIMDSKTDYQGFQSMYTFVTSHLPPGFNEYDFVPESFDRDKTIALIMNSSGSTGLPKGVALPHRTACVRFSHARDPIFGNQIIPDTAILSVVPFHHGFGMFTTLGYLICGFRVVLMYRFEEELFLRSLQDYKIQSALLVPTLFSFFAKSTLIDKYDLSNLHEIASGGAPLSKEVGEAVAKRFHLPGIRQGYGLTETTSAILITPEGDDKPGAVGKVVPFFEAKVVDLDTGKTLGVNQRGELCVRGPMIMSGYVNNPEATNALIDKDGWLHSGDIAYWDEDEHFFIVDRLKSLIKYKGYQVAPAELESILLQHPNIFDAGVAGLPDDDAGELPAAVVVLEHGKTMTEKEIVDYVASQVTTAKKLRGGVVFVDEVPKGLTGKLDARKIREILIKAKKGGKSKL

Row | SMILES | composite z-score [1] | composite Z-score [2] | composite z-score [3] | composite z-score [4] | composite z-score [5] | composite z-score [6] | composite z-score [7] | composite z-score [8] | composite z-score [9] | composite z-score [10] | composite z-score [11] | composite z-score [12] | composite z-score [13] | composite z-score [14] | composite z-score [15] | composite z-score [16] | z-score [17] | composite z-score [18] | composite z-score [19] | z-score [20]
1 | CO[C@H]1O[C@H](CO)[C@@H](OC(=O)Nc2ccccc2)[C@@H]2OC(=O)[C@@H](Cc3ccccc3)C/C=C/C[C@H](Cc3ccccc3)C(=O)O[C@@H]12 | 0.0558 | 0.547 (inactive) | 0.106 | -0.0486 | 0.315 | 0.923 | 0.79 | 0.296 | -0.0529 | -0.216 | 2.4 | 0.426 | 0.348 | 0.0766 | 0.661 | 0.0861 | -0.282 | 0.449 | 0.95 | -0.283 (inactive)
2 | [N-]=[N+]=Nc1ccccc1C[C@]1(C(=O)N2CCCCC2)N=C(c2ccc(OCCCO)cc2)O[C@H]1c1ccccc1 | 0.737 | -0.399 (inactive) | 0.196 | 0.179 | 0.708 | 1.52 | 0.121 | 1.31 | -0.249 | 1.18 | 2.69 | 1.2 | 0.307 | 0.934 | 1.26 | 1.38 | -0.0876 | 0.225 | 1.22 | -1.99 (inactive)
3 | COC(=O)[C@@]1(Cc2ccc(F)cc2)[C@H]2c3cc(C(=O)N4CCCC4)n(CCc4c[nH]c5cc(F)ccc45)c3C[C@H]2CN1C(=O)c1ccccc1 | 0.978 | 0.905 (inactive) | 1.05 | 0.488 | 0.767 | 2.76 | 0.202 | 1.33 | 0.212 | 1.03 | 1.43 | 1.26 | 1.16 | 0.999 | 1.13 | 0.296 | 0.592 | 0.293 | 0.832 | 2.41 (inactive)
4 | O=C1NC(=O)C2C1C=CC(C(O)c1ccc(F)cc1)N2Nc1ccc(Cl)cc1Cl (stereo not given) | 0.369 | 1.69 (inactive) | 0.0488 | -0.0113 | 0.732 | 2.4 | 0.591 | 0.246 | -0.242 | -0.345 | 1.97 | 0.638 | -0.0637 | -0.566 | -0.157 | -0.459 | -0.553 | -0.334 | -0.0287 | -1.32 (inactive)
5 | COc1ccc([Si](C)(C)[C@H]2[C@H](CC(=O)N(CCO)Cc3ccccc3)O[C@@]3(C(=O)N(Cc4cccc(N5CCCCC5=O)c4)c4ccccc43)[C@@H]2C)cc1 | 0.124 | 1.12 (inactive) | 0.401 | -0.131 | 0.235 | 0.681 | 0.825 | 0.732 | 0.877 | 0.72 | 1.13 | 0.694 | 0.18 | 0.267 | 0.724 | 1.23 | -0.153 | 0.931 | 0.311 | -1.55 (inactive)
6 | COC(=O)Cn1c(C(=O)N(C)C)cc2c1C[C@H]1CN(C(=O)c3ccccc3)[C@@](Cc3ccccc3)(C(=O)OC)[C@@H]21 | 0.759 | -0.265 (inactive) | 0.194 | 0.417 | 0.792 | 1.55 | 0.817 | -0.627 | -0.537 | 0.169 | 0.733 | 0.278 | 0.499 | -0.254 | -0.253 | 0.179 | 0.553 | -0.0528 | 0.533 | 3.15 (inactive)
7 | CC(C)C[C@@H]1NC(=O)[C@H]2C[C@@H](C(=O)O)[C@@H](c3cccc(OCCO)c3)N2C1=O | -0.371 | -0.12 (inactive) | -0.0014 | -0.0761 | 0.265 | 1.38 | 0.327 | 0.531 | 1.12 | 0.587 | 1.49 | 0.0559 | 0.119 | 0.267 | 1.3 | 1.66 | 0.951 | 0.797 | 0.325 | -1.07 (inactive)
8 | Cc1ccc(N2C(=O)c3ccccc3[C@@H](C(=O)NCCN3CCOCC3)[C@@H]2c2ccc(CO)cc2)nc1 | 0.132 | 0.309 (inactive) | 0.595 | -0.162 | -0.234 | 0.719 | -0.496 | -0.342 | -1.27 | -0.469 | -0.227 | -0.818 | -0.317 | -2.27 | 0.37 | -1.08 | -0.0724 | -0.702 | -0.183 | 1.09 (inactive)
9 | CC(=O)NCCCC[C@@H]1NC(=O)[C@H]2C[C@@H](C(=O)O)[C@@H](c3cccc(OCCO)c3)N2C1=O | 0.757 | 0.446 (inactive) | 0.348 | -0.0644 | 0.415 | 1.05 | 1.32 | 1.29 | 1.11 | 0.587 | 0.246 | 1.21 | 0.398 | 0.984 | 1.29 | 1.12 | -0.253 | 1.13 | 0.946 | 0.102 (inactive)
10 | COC(=O)[C@@]1(Cc2ccc(OC)cc2)[C@H]2c3cc(C(=O)N(C)C)n(Cc4c(CO)[nH]cc(C)c4=O)c3C[C@H]2CN1C(=O)c1ccccc1 | 0.302 | 0.0713 (inactive) | 0.23 | 0.484 | 0.876 | 2.97 | 0.221 | 0.55 | -0.31 | 0.554 | 0.566 | 1.18 | 1.93 | 0.0557 | 0.0689 | -0.583 | 0.144 | 0.0267 | 0.19 | 1.48 (inactive)
11 | C=CCOC(=O)[C@@H]1[C@H]2C(=O)O[C@H](c3ccccc3)[C@H](c3ccccc3)N2[C@H](c2ccc(OCCOC(=O)[C@@H]3C[C@@H]4C(=O)N[C@@H](CC(C)C)C(=O)N4[C@@H]3c3ccc(O)cc3)cc2)[C@@]12C(=O)Nc1ccc(I)cc12 | -0.766 | 0.207 (inactive) | 1.3 | 0.443 | 0.536 | 1.37 | 0.166 | 1.28 | 1.1 | 1.17 | 1.52 | 1.2 | 0.601 | 0.666 | 1.44 | 1.26 | -1.58 | 1.44 | 0.182 | -0.248 (inactive)
